Laboratory results from PubChem BioAssay (Tox21).
Records with an inconclusive call do not appear. Where a call stands in place of a potency, no number is given. Calls of active or inactive are those of the source. The call rests on the fitted dose curve; in most records, active means well fitted curve in the direction sought with a large enough effect in the repeat runs; inconclusive means weak or mixed curves; inactive means no such curve, though single readings can be large; an effect the other way counts as inactive or inconclusive.
Potency means the concentration at half of the fitted maximal effect.

Tested on: not listed separately
Assay: Caspase-3/7 induction in CHO-K1 cells by small molecules, qHTS assay (AID 1346980); further: nearly all actives have a fitted effect of over 15% in size
Details: CHO-K1 caspase-3/7 induction, Caspase-Glo luminescence, 17 h; series mostly up to 92.4 µM
In short: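 Wild-type cells were seeded at 1,500 per well and settled 5 hr at 37 C, 5% CO2, then exposed to DMSO-dissolved compounds for 17 hr. Caspase-Glo 3/7 reagent was added, and luminescence was read after 30min at room temperature.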
For `ClC1(Cl)C2(Cl)C3(Cl)C4(Cl)C(Cl)(Cl)C5(Cl)C3(Cl)C1(Cl)C5(Cl)C24Cl` (stereo not drawn), the Potency was “inactive”.
In the case of `CC(C)=CCN1CC[C@@]2(C)c3cc(O)ccc3C[C@@H]1[C@@H]2C`, the Potency is reported as “inactive”.
For `CC1CN1` (stereo not drawn), the Potency was “inactive”.
In the case of `CC(C)c1c(CN(C)C(C)Cc2ccccc2)n(C)n(-c2ccccc2)c1=O` (stereo not drawn), the Potency is reported as “inactive”.
For `Cc1nn(-c2cc(NS(C)(=O)=O)c(Cl)cc2Cl)c(=O)n1C(F)F`, the Potency was “inactive”.
With `CCC[CH2][Sn]([CH2]CCC)([CH2]CCC)[CH2]CCC` the Potency was 17.2 µM (active).
With `O=S1(=O)OCC2C(CO1)C1(Cl)C(Cl)=C(Cl)C2(Cl)C1(Cl)Cl` (stereo not drawn) the Potency was “inactive”.
For `C[C@]12C/C(=C/O)C(=O)C[C@@H]1CC[C@@H]1[C@@H]2CC[C@@]2(C)[C@H]1CC[C@]2(C)O`, the Potency was “inactive”.
For `[Cl][Hg][c]1ccccc1`, the Potency was “inactive”.
With `CCCCCON=O` the Potency was “inactive”.
For `ClC(Cl)C(Cl)(Cl)Cl`, the Potency was “inactive”.
For `COC(=O)/C=C(\C)OP(=O)(OC)OC`, the Potency was “inactive”.
For `CCCCC(CC)COC(=O)c1ccccc1C(=O)OCC(CC)CCCC` (stereo not drawn), the Potency was “inactive”.
For `O=C(Cl)c1ccccc1F`, the Potency was “inactive”.
For `CC1(C)[C@H](/C=C2\CCSC2=O)[C@@H]1C(=O)OCc1coc(Cc2ccccc2)c1`, the Potency was “inactive”.
In the case of `CCCCN(CCCC)C(=S)S`, the Potency is reported as “inactive”.
With `CCCN` the Potency was “inactive”.

Tested on: not listed separately
Assay: Caspase-3/7 induction in HepG2 cells by small molecules, qHTS cell viability counter screen (AID 1346981); further: nearly all actives have a fitted effect of over 30% in size
Details: CellTiter-Fluor fluorescence, 17 h; series mostly up to 92.4 µM
In short: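 Treatment of HepG2 cells with DMSO-delivered compounds ran 16 hr at 37 C following a 5-hr pre-incubation of 2,000 cells/well. CellTiter-Fluor fluorescence, read after 1 hr, served as the viability measure in a qHTS format.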
In the case of `CCOP(=S)(OCC)Oc1cc(C)nc(N(CC)CC)n1`, the Potency is reported as “inactive”.
With `Cc1ccc([N+](=O)[O-])[c]2c1[O][Hg]2` the Potency was 21.1 µM (active).
In the case of `CC(=O)[O][Sn]([c]1ccccc1)([c]1ccccc1)[c]1ccccc1`, the Potency is reported as 2.73 µM (active).
For `C=C(C)C(=O)[O][Sn]([CH2]CCC)([CH2]CCC)[CH2]CCC`, the Potency was 2.43 µM (active).
In the case of `CNC(=O)/C=C(\C)OP(=O)(OC)OC`, the Potency is reported as “inactive”.
With `CC(C)C(Nc1ccc(C(F)(F)F)cc1Cl)C(=O)OC(C#N)c1cccc(Oc2ccccc2)c1` (stereo not drawn) the Potency was “inactive”.
For `N#Cc1ccc(N(CC(N)=O)CC(F)(F)F)cc1C(F)(F)F`, the Potency was “inactive”.
With `O=C(O)CCCCCCNC1c2ccccc2CCc2ccccc21` the Potency was “inactive”.
For `C=CC(=O)[O][Sn]([CH2]CCC)([CH2]CCC)[CH2]CCC`, the Potency was 3.86 µM (active).
With `NC(=O)C(Cl)Cl` the Potency was “inactive”.
With `Cc1cccc(Cc2cnc[nH]2)c1C` the Potency was “inactive”.
For `N#CSCc1ccccc1`, the Potency was “inactive”.
With `CCOP(=O)(OCC)Oc1cc(C)nc(C(C)C)n1` the Potency was “inactive”.
With `OCC(Br)CBr` (stereo not drawn) the Potency was “inactive”.
With `N#CCCl` the Potency was “inactive”.
For `C=CC(=C)C`, the Potency was “inactive”.
For `CCn1cc[n+](C)c1` (tested in a mixture with another compound), the Potency was “inactive”.
With `CC(=O)[O][Pb]([c]1ccccc1)([c]1ccccc1)[c]1ccccc1` the Potency was 10.9 µM (active).
With `CCCCc1ccccc1` the Potency was “inactive”.
In the case of `CCNS(=O)(=O)C(F)(F)C(F)(F)C(F)(F)C(F)(F)C(F)(F)C(F)(F)C(F)(F)C(F)(F)F`, the Potency is reported as “inactive”.
For `Oc1ccc(Cl)c(Cl)c1`, the Potency was “inactive”.
In the case of `O=C(Nc1ccc(F)cc1F)c1cccnc1Oc1cccc(C(F)(F)F)c1`, the Potency is reported as “inactive”.
For `ClC1(Cl)C2(Cl)C3(Cl)C4(Cl)C(Cl)(Cl)C5(Cl)C3(Cl)C1(Cl)C5(Cl)C24Cl` (stereo not drawn), the Potency was “inactive”.
With `CC(C)=CCN1CC[C@@]2(C)c3cc(O)ccc3C[C@@H]1[C@@H]2C` the Potency was “inactive”.
For `CC1CN1` (stereo not drawn), the Potency was “inactive”.
In the case of `CC(C)c1c(CN(C)C(C)Cc2ccccc2)n(C)n(-c2ccccc2)c1=O` (stereo not drawn), the Potency is reported as “inactive”.
With `Cc1nn(-c2cc(NS(C)(=O)=O)c(Cl)cc2Cl)c(=O)n1C(F)F` the Potency was “inactive”.
In the case of `CCC[CH2][Sn]([CH2]CCC)([CH2]CCC)[CH2]CCC`, the Potency is reported as 61.1 µM (active).
With `O=S1(=O)OCC2C(CO1)C1(Cl)C(Cl)=C(Cl)C2(Cl)C1(Cl)Cl` (stereo not drawn) the Potency was “inactive”.
For `C[C@]12C/C(=C/O)C(=O)C[C@@H]1CC[C@@H]1[C@@H]2CC[C@@]2(C)[C@H]1CC[C@]2(C)O`, the Potency was “inactive”.
For `[Cl][Hg][c]1ccccc1`, the Potency was 12.2 µM (active).
In the case of `CCCCCON=O`, the Potency is reported as “inactive”.
In the case of `ClC(Cl)C(Cl)(Cl)Cl`, the Potency is reported as “inactive”.
With `COC(=O)/C=C(\C)OP(=O)(OC)OC` the Potency was “inactive”.
With `CCCCC(CC)COC(=O)c1ccccc1C(=O)OCC(CC)CCCC` (stereo not drawn) the Potency was “inactive”.
In the case of `O=C(Cl)c1ccccc1F`, the Potency is reported as “inactive”.
In the case of `CC1(C)[C@H](/C=C2\CCSC2=O)[C@@H]1C(=O)OCc1coc(Cc2ccccc2)c1`, the Potency is reported as “inactive”.
In the case of `CCCCN(CCCC)C(=S)S`, the Potency is reported as “inactive”.
For `CCCN`, the Potency was “inactive”.

Molecular target: Nuclear receptor subfamily 1 group I member 2 (Homo sapiens) (UniProt O75469)
Sequence (O75469 whole entry, looked up): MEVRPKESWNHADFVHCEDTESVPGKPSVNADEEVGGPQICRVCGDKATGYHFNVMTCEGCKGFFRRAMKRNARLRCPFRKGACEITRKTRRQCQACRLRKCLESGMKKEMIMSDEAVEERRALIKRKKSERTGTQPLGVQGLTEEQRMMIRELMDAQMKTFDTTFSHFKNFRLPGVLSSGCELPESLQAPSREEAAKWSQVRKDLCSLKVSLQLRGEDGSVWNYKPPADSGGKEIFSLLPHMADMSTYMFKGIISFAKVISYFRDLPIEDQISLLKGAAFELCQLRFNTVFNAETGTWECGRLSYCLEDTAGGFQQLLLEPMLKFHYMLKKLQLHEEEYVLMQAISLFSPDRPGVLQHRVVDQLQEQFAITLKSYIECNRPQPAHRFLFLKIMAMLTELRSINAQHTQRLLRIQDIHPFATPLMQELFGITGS
Assay: Human pregnane X receptor (PXR) small molecule agonists, qHTS assay (AID 1346982); further: nearly all actives have a fitted effect of over 35% in size
Details: PXR-Luc HepG2, CYP3A4 luciferase reporter, 24 h; series mostly up to 92.4 µM
In short: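 Stable HepG2 line reporting PXR-mediated CYP3A4 expression via luciferase. Treatment: 24 hr with compounds in DMSO at 37 C. Detection: ONE-Glo luminescence.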
For `CCOP(=S)(OCC)Oc1cc(C)nc(N(CC)CC)n1`, the Potency was 17.2 µM (active).
With `Cc1ccc([N+](=O)[O-])[c]2c1[O][Hg]2` the Potency was 0.668 µM (active).
In the case of `CC(=O)[O][Sn]([c]1ccccc1)([c]1ccccc1)[c]1ccccc1`, the Potency is reported as 0.243 µM (active).
In the case of `C=C(C)C(=O)[O][Sn]([CH2]CCC)([CH2]CCC)[CH2]CCC`, the Potency is reported as 0.193 µM (active).
For `CNC(=O)/C=C(\C)OP(=O)(OC)OC`, the Potency was “inactive”.
In the case of `CC(C)C(Nc1ccc(C(F)(F)F)cc1Cl)C(=O)OC(C#N)c1cccc(Oc2ccccc2)c1` (stereo not drawn), the Potency is reported as 13.8 µM (active).
In the case of `N#Cc1ccc(N(CC(N)=O)CC(F)(F)F)cc1C(F)(F)F`, the Potency is reported as “inactive”.
For `O=C(O)CCCCCCNC1c2ccccc2CCc2ccccc21`, the Potency was “inactive”.
With `C=CC(=O)[O][Sn]([CH2]CCC)([CH2]CCC)[CH2]CCC` the Potency was 0.172 µM (active).
With `NC(=O)C(Cl)Cl` the Potency was “inactive”.
For `Cc1cccc(Cc2cnc[nH]2)c1C`, the Potency was “inactive”.
With `N#CSCc1ccccc1` the Potency was 43.5 µM (active).
In the case of `CCOP(=O)(OCC)Oc1cc(C)nc(C(C)C)n1`, the Potency is reported as “inactive”.
In the case of `OCC(Br)CBr` (stereo not drawn), the Potency is reported as “inactive”.
In the case of `N#CCCl`, the Potency is reported as “inactive”.
With `C=CC(=C)C` the Potency was “inactive”.
With `CCn1cc[n+](C)c1` (tested in a mixture with another compound) the Potency was “inactive”.
With `CC(=O)[O][Pb]([c]1ccccc1)([c]1ccccc1)[c]1ccccc1` the Potency was “inactive”.
In the case of `CCCCc1ccccc1`, the Potency is reported as “inactive”.
For `CCNS(=O)(=O)C(F)(F)C(F)(F)C(F)(F)C(F)(F)C(F)(F)C(F)(F)C(F)(F)C(F)(F)F`, the Potency was “inactive”.
For `Oc1ccc(Cl)c(Cl)c1`, the Potency was 60.2 µM (active).
With `O=C(Nc1ccc(F)cc1F)c1cccnc1Oc1cccc(C(F)(F)F)c1` the Potency was 4.24 µM (active).
With `ClC1(Cl)C2(Cl)C3(Cl)C4(Cl)C(Cl)(Cl)C5(Cl)C3(Cl)C1(Cl)C5(Cl)C24Cl` (stereo not drawn) the Potency was “inactive”.
For `CC(C)=CCN1CC[C@@]2(C)c3cc(O)ccc3C[C@@H]1[C@@H]2C`, the Potency was “inactive”.
In the case of `CC1CN1` (stereo not drawn), the Potency is reported as “inactive”.
For `Cc1nn(-c2cc(NS(C)(=O)=O)c(Cl)cc2Cl)c(=O)n1C(F)F`, the Potency was “inactive”.
In the case of `CCC[CH2][Sn]([CH2]CCC)([CH2]CCC)[CH2]CCC`, the Potency is reported as 6.11 µM (active).
With `O=S1(=O)OCC2C(CO1)C1(Cl)C(Cl)=C(Cl)C2(Cl)C1(Cl)Cl` (stereo not drawn) the Potency was 21.7 µM (active).
In the case of `[Cl][Hg][c]1ccccc1`, the Potency is reported as “inactive”.
With `CCCCCON=O` the Potency was “inactive”.
In the case of `ClC(Cl)C(Cl)(Cl)Cl`, the Potency is reported as “inactive”.
With `COC(=O)/C=C(\C)OP(=O)(OC)OC` the Potency was “inactive”.
In the case of `CCCCC(CC)COC(=O)c1ccccc1C(=O)OCC(CC)CCCC` (stereo not drawn), the Potency is reported as 6.86 µM (active).
In the case of `O=C(Cl)c1ccccc1F`, the Potency is reported as “inactive”.
In the case of `CC1(C)[C@H](/C=C2\CCSC2=O)[C@@H]1C(=O)OCc1coc(Cc2ccccc2)c1`, the Potency is reported as 21.7 µM (active).
In the case of `CCCCN(CCCC)C(=S)S`, the Potency is reported as 24.3 µM (active).
In the case of `CCCN`, the Potency is reported as “inactive”.
